Measured values: PubChem BioAssay (NCATS)
Records with an inconclusive call do not appear. Active and inactive are the calls of the source. Unless noted, calls follow the shape of the dose curve; as a rule, active = well fitted curve in the direction sought with a large enough effect; inconclusive = small, poorly fitted or top-dose-only effect, or another doubt; inactive = no such curve, though single readings can be large; an effect the other way counts as inactive or inconclusive.

Legend:
[1] = qHTS Assay for Identification of Small Molecule Agonists for NFkB Signaling Pathway. (AID 624478);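 also: compounds tested together with TNF alpha at its EC50 of 10 pM; 0% is about no effect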
Procedure, shortened: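 Activators were sought in reporter cells stimulated at the TNF alpha EC50 (10 pM final). Compound and cytokine were co-incubated 5 hours at 37 C before beta-lactamase substrate detection by dual-emission fluorescence.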

[2] = Cell Proliferation Assay against the TMD8 Cell Line (AID 651645); conditions: TMD8 DLBCL cell line proliferation/viability; at 46.1 µM (top of the series);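 also: cells exposed to compound for 48 h before reading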
Procedure, shortened: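 TMD8 ABC DLBCL cells, 500 per well in phenol red-free RPMI with 5% FBS, were treated with compound by pin transfer and incubated 48 hours at 37C, 5% CO2. Viability was read by CellTiter-Glo luminescence, normalised to DMSO (100%) and 9.2 uM bortezomib (0%).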

[3] = Cell Proliferation Assay against the HBL1 Cell Line (AID 651646); conditions: HBL1 DLBCL cells; at 46.1 µM (top of the series);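 also: cells exposed to compound for 48 h before reading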
Procedure, shortened: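 HBL1, 500 cells/well, RPMI no phenol red + 5% FBS; cpd pinned, 48 h 37C/5% CO2; CellTiter-Glo, 15 min RT, luminescence. % activity: DMSO = 100%, bortezomib 9.2 uM final = 0%.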

[4] = Cell Proliferation Assay against the TMD8 Cell Line (Caspase readout at 8 hrs) (AID 651713); also: potency is read from the fitted curve at half-maximal effect
Procedure, shortened: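 Caspase 3/7 activation in ABC DLBCL TMD8 cells is measured by luminescence after an 8 h compound exposure at 37C. Relative light units are scaled between DMSO (0%) and 9.2 uM final bortezomib (100%).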

[5] = qHTS for small molecule inhibitors of Yes1 kinase: Counter Assay (AID 686950);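 also: no kinase present so only ADP-Glo detection of a fixed ADP amount is tested; luminescence from ADP-Glo reporting ADP in a fixed ATP and ADP mixture; 0% = DMSO wells with ATP plus ADP and -100% = ATP-only wells without ADP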
Procedure, shortened: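 No kinase present; 0.08 mM ATP + 0.02 mM ADP in 50 mM Tris pH 7.5, 10 mM MgCl2, 150 mM NaCl, 1 mM DTT; 20 min compound preincubation, 60 min RT, ADP-Glo luminescence, normalized to ATP/ADP (max) and ATP-only (min).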

[6] = qHTS Assay for Identification of Small Molecule Antagonists for NFkB Signaling Pathway. (AID 624479; calls by dose curve;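 also: pathway stimulated with TNF alpha; potency is read from the fitted curve at half-maximal effect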)
[7] = target: Tyrosine-protein kinase Yes (Homo sapiens) (UniProt P07947); assay: qHTS for small molecule inhibitors of Yes1 kinase: Primary Screen (AID 686947); also: nearly all actives have a fitted effect of over 60% in size; also: potency is read from the fitted curve at half-maximal effect
Tyrosine-protein kinase Yes (Homo sapiens), sequence (P07947 whole entry, looked up): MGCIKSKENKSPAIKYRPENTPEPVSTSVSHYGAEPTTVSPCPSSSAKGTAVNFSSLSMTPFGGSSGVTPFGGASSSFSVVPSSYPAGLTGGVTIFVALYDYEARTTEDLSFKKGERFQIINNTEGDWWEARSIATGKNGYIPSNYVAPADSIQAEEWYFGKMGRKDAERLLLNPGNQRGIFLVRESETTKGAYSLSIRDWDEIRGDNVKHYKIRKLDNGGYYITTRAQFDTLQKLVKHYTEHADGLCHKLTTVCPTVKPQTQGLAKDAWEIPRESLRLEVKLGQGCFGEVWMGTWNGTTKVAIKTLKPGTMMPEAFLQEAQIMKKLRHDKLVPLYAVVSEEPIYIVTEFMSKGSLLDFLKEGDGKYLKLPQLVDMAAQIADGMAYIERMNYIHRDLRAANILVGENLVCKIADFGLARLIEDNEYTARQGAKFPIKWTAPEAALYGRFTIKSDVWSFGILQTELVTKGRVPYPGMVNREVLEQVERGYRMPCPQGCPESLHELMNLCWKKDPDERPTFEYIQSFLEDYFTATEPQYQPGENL
Procedure, shortened: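 ADP-Glo luminescence reports ADP formed by 4 nM Yes1 phosphorylating poly(E4Y) (0.3 mg/mL) with 0.1 mM ATP for 60 min at room temperature, following 20 min compound preincubation; normalised between DMSO wells with and without enzyme.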

[8] = Cell Proliferation Assay against the TMD8 Cell Line (Caspase readout at 16 hrs) (AID 651712); also: potency is read from the fitted curve at half-maximal effect
Procedure, shortened: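 Caspase-Glo luminescence after 16 h compound exposure of TMD8 cells, 37 °C, 5% CO2. Medium: RPMI without phenol red, 5% FBS. Normalisation: DMSO = 0%, bortezomib 9.2 uM final = 100%.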

Cc1cc(Nc2cc(N3CCN(C)CC3)nc(Sc3ccc(NC(=O)C4CC4)cc3)n2)n[nH]1
outcome [1]: inactive | viability (% of control) [2]: 19.5% | viability, percent of control [3]: 27.1% | Potency [4]: inactive | outcome [5]: inactive

COc1cc2c(Oc3ccc4[nH]c(C)cc4c3F)ncnc2cc1OCCCN1CCCC1
viability, percent of control [3]: 1.27% | outcome [5]: inactive

COc1cc(C(C)C)c2c(c1)S(=O)(=O)N(COc1cc(=O)n3cccc(OCCN4CCCCC4)c3n1)C2=O
outcome [1]: inactive | Potency [6]: 14.9 µM (active) | viability, percent of control [3]: 1.12% | Potency [7]: inactive | outcome [5]: inactive

CC(C)=CCCC(C)=CCCC(C)=CCSc1ccccc1C(=O)O
viability, percent of control [3]: 85.3% | Potency [4]: inactive | outcome [5]: inactive

Cc1cc(Nc2cc(NC(=O)c3c(Cl)cccc3Cl)ccn2)nc(N)n1
Potency [6]: 0.266 µM (active) | viability (% of control) [2]: 2.69% | viability, percent of control [3]: 31.3% | Potency [8]: 18.7 µM (active) | Potency [4]: 29.6 µM (active) | Potency [7]: 0.194 µM (active) | outcome [5]: inactive
